# Paper PMC7862700, “An all-to-all approach to the identification of sequence-specific readers for epigenetic DNA modifications on cytosine”
# Assays:
# Assay in all cases: DAPPL (digital affinity profiling via proximity ligation, sequencing); 10 mM Tris-HCl pH 7.5, 50 mM NaCl, 1 mM DTT, 4% glycerol, room temperature, 30 min; GST-TFs on glutathione beads, 16-mer random dsDNA library, 0.1% formaldehyde crosslink after washing; high values mean tight binding
# Conditions in all cases: protein: recombinant; tags: N-terminal GST; dsDNA, one strand shown
# [1] = biological target: ETV1 (Homo sapiens, UniProt P50549 1-477)
# Chain of ETV1 (P50549 whole entry, the tested form may be a part): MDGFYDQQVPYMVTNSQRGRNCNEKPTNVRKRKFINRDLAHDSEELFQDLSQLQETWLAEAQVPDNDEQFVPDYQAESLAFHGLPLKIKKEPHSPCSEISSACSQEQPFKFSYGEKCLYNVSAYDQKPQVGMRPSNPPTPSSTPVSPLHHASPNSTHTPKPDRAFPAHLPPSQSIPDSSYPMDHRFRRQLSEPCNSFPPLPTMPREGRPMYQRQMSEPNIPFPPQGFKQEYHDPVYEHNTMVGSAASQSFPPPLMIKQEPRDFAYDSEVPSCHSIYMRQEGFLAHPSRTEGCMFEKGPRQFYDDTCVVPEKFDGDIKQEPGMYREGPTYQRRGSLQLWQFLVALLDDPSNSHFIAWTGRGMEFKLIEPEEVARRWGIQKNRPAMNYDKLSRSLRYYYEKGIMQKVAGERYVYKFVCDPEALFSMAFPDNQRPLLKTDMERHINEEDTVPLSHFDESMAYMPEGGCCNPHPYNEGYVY
# Method in brief: (§1)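 The binding signal reported is, for every hexamer, its read frequency for a factor over its read frequency for the tag-only sample. Reads came from pools of yeast-expressed, GST-fused human transcription factors on glutathione beads, barcoded with DNA and mixed with that sample, which were incubated with 200 nmole of a random double-stranded 16-mer DNA library in Tris/NaCl/DTT/glycerol buffer at room temperature for 30 min. After washing, the pools were crosslinked with 0.1% formaldehyde, proximity-ligated with BsaI/T4 ligase for 1 h at 37 °C, PCR-amplified and sequenced on an Illumina NextSeq500.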
# [2] = biological target: T1, ERF (Homo sapiens, UniProt P50548 1-548)
# T1 sequence: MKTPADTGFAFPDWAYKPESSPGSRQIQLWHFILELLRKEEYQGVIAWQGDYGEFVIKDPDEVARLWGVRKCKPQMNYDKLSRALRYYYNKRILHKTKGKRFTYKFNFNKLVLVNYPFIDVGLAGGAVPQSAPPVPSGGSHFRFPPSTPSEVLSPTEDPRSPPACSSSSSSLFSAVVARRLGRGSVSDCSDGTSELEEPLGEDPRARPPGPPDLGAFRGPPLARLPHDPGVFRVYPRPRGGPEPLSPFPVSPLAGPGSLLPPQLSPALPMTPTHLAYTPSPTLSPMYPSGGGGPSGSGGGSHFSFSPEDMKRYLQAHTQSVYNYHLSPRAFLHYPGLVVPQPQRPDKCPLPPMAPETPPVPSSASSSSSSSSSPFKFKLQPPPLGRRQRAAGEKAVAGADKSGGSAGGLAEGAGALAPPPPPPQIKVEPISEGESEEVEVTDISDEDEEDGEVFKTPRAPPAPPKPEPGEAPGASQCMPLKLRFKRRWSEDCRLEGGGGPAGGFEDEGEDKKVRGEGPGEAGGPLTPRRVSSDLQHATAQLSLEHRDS
# Method in brief: as §1
# [3] = biological target: T2, ETV3L (Homo sapiens, UniProt Q6ZN32 1-361)
# T2 sequence: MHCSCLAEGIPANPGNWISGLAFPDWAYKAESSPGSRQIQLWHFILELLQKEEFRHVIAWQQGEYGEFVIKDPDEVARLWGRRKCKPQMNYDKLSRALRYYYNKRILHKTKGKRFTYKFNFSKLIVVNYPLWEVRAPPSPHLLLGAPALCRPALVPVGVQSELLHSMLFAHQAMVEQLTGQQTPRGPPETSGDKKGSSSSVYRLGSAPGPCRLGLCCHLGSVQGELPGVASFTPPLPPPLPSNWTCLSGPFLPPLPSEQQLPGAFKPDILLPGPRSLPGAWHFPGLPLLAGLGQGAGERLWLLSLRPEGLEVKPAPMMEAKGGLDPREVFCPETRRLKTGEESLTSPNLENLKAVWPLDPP
# Method in brief: as §1
# [4] = biological target: T3, ETS2 (Homo sapiens, UniProt P15036 1-469)
# T3 sequence: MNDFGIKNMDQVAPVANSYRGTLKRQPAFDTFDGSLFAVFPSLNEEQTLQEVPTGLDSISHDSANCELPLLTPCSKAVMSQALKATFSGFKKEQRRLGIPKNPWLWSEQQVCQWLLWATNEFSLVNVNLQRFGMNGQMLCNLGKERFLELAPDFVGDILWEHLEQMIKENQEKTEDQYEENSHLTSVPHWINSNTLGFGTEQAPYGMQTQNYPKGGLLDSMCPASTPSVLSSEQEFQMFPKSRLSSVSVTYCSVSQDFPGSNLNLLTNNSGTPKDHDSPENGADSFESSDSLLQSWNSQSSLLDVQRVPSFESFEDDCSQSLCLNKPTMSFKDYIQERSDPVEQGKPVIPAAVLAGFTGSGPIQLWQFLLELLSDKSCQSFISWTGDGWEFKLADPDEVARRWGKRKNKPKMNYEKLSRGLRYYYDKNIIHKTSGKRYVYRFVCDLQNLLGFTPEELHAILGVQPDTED
# Method in brief: as §1
# [5] = biological target: T4, SPDEF (Homo sapiens, UniProt O95238 1-335)
# T4 sequence: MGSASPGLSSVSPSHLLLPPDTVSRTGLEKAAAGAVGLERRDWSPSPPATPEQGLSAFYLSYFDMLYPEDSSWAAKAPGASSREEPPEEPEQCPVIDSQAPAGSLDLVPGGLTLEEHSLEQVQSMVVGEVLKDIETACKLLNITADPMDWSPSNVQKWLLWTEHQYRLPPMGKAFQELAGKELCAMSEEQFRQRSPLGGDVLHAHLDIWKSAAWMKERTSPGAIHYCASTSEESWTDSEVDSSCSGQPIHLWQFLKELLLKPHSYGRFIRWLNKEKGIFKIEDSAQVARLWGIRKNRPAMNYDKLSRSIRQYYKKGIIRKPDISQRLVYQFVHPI
# Method in brief: as §1
# [6] = biological target: T5, ETV7 (Homo sapiens, UniProt Q9Y603 1-341)
# T5 sequence: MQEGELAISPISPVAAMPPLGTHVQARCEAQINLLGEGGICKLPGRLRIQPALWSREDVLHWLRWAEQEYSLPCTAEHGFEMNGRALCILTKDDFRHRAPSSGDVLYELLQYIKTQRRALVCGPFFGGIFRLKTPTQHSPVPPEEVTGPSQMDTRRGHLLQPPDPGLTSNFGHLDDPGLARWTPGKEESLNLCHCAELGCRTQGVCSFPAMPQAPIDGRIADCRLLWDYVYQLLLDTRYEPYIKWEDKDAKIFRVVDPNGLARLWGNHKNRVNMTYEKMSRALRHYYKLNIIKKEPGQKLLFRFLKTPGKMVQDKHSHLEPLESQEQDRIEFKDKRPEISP
# Method in brief: as §1
# [7] = biological target: T6, ELF5 (Homo sapiens, UniProt Q9UKW6-2 1-255)
# T6 sequence: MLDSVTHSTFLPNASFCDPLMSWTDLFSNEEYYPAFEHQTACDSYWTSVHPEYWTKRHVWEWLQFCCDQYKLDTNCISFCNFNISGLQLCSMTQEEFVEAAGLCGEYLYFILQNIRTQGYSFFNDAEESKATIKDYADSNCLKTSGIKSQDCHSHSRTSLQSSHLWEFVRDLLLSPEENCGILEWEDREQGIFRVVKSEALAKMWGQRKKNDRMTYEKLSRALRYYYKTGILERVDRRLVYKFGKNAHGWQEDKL
# Method in brief: as §1
# [8] = biological target: T7, ETV3 (Homo sapiens, UniProt P41162-2 1-143)
# T7 sequence: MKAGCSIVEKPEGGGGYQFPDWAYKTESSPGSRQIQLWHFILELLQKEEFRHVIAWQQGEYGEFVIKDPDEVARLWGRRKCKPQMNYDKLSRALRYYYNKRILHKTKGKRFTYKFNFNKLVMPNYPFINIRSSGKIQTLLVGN
# Method in brief: as §1
# [9] = biological target: ETV6 (Homo sapiens, UniProt P41212 1-452)
# Chain of ETV6 (P41212 whole entry): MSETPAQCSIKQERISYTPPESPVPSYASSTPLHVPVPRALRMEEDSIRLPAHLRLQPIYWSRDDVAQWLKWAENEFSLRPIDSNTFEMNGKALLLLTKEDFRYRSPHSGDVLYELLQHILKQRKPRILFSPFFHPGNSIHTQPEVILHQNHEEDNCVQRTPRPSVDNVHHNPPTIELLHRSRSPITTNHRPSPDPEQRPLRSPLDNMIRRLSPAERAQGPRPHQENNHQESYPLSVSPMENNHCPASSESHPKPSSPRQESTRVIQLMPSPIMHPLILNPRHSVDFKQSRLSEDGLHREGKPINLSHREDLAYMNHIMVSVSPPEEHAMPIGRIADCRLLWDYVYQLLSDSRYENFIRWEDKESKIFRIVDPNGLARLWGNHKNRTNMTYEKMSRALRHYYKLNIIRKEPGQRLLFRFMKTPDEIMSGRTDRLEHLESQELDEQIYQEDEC
# Method in brief: as §1
sequence,measurement,setting,value
TATTTA,binding signal,[1],"1.51 fold enrichment (6-mer frequency, TF over GST control)"
same,binding signal,[2],"1.65 fold enrichment (6-mer frequency, TF over GST control)"
same,binding signal,[3],"1.44 fold enrichment (6-mer frequency, TF over GST control)"
same,binding signal,[4],"1.55 fold enrichment (6-mer frequency, TF over GST control)"
same,binding signal,[5],"1.47 fold enrichment (6-mer frequency, TF over GST control)"
same,binding signal,[6],"1.45 fold enrichment (6-mer frequency, TF over GST control)"
same,binding signal,[7],"1.37 fold enrichment (6-mer frequency, TF over GST control)"
same,binding signal,[8],"1.41 fold enrichment (6-mer frequency, TF over GST control)"
same,binding signal,[9],"1.43 fold enrichment (6-mer frequency, TF over GST control)"
